This is an account of results in PubChem BioAssay.

Records with an inconclusive call do not appear. Activity calls are given as the source filed them.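 How the source made its calls, unless noted: active means inhibition above 54%, about 3 SD of non-fluorescent compounds; inactive means the rest.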

The nature of assay [1]: rapamycin-like changes in RPL19A-GFP expression – cell-based, S. cerevisiae, multiplex flow cytometry, primary screen (AID 1862; in the data active means percent of DMSO control GFP below about 86%;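 further: lower values mimic rapamycin by blocking the RPL19A rise seen in DMSO cells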). As to conditions: S. cerevisiae RPL19A-GFP strain, flow cytometry fluorescence, 3 h; at 10 µM; stronger effect = lower value. Background: A flow cytometer gives signals particle by particle.
Assay [2] is described as follows: TOR pathway GLN3 branch reporter MEP2-GFP changes – S. cerevisiae, multiplex flow cytometry, primary screen (AID 1867;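 active means GFP response, as percent of the DMSO control, above the screen-wide mean plus 3 SD, about 139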;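 further: median GFP channel fluorescence of barcode-gated MEP2-GFP cells measured by flow cytometry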). As to conditions: S. cerevisiae MEP2-GFP strain, 3 h, at 10 µM, stronger effect = higher value, 100% means same as DMSO wells.
Assay [3] is described as follows: TOR pathway RTG branch CIT2 reporter changes – S. cerevisiae, GFP fusion, multiplex flow cytometry, primary screen (AID 1870;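 active means percent response above a set limit, the screen-wide mean plus 3 SD, cut at about 130% in these data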;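 further: barcoded CIT2-GFP strain pooled with four other GFP strains with rapamycin as positive control; median GFP fluorescence per well over plate mean of DMSO wells so 100% = DMSO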). As to conditions: S. cerevisiae CIT2-GFP expression, 3 h, at 10 µM, stronger effect = higher value.
A short description of assay [4]: TOR pathway LAP4-GFP level changes – S. cerevisiae, multiplex flow cytometry, primary screen (AID 1873;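 active means GFP signal, as percent of the solvent control, above the screen mean plus 3 SD, about 149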). Conditions: S. cerevisiae LAP4-GFP expression, 3 h, at 10 µM, stronger effect = higher value.
Assay [5] can be described thus: yeast AGP1-GFP level changes, GLN3 branch – cell-based, multiplex flow cytometry, S. cerevisiae, primary screen (AID 1887;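 active means GFP signal above the screen-wide mean plus 3 SD, that is over about 124.5% of the solvent control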;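 further: AGP1-GFP fusion strain of S. cerevisiae within a five-strain barcoded multiplex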). As to conditions: 3 h, at 10 µM, stronger effect = higher value.
Assay [6] is described as follows: reduced mouse 2C T cell binding to pMHC/ICAM-1 vesicles – MLPCN validation set, flow cytometry, LFA-1/ICAM-1 modulator project, pilot screen (AID 2523;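 active means response below a set limit, under 55% cells CD8-positive and vesicle-bound, and CD8 cells' 90th-percentile brightness under 279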;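 on vesicle binding response: mean PE anti-B7-1 fluorescence of CD8+ cells relative to row control; 100% = QL9-loaded vesicles with DMSO vehicle in the same plate row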). Conditions: 2C mouse CD8+ T cells, at 7 µM, stronger effect = lower value; double positive events: measured here: CD8+/vesicle+ event percentage.
The target in assay [7] is Integrin beta-1 (Homo sapiens) + Integrin alpha-4 (Homo sapiens) (UniProt P13612+P05556). Put plainly: alpha4beta1 integrin LIBS antibody binding reduction – U937 cells, HUTS-21 mAb, flow cytometry, validation set, VLA-4 allosteric modulator project, pilot screen (AID 2674;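 active means inhibition above 50%, about 3 SD of the validation set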;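 further: antibody binding induced by the VLA-4 ligand LDV present at three times its Kd; 0% = LDV ligand with antibody and no compound and 100% = antibody without LDV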). As to conditions: HUTS-21 LIBS mAb binding, at 6.7 µM, stronger effect = higher value, binding induced by LDV ligand.

A short description of assay [8]: calorie-restriction mimetic ROS inhibitors, yeast – validation compound set, pilot screen (AID 2706;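 active means superoxide response below 65% of plate, a cut near 3 SD across the whole screen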;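 further: yeast exposed to compound for one week at 30 degrees C before staining; 100% = mean of all compound wells on the same plate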). As to conditions: S. cerevisiae aging, superoxide DHE fluorescence; at 10 µM, stronger effect = lower value.
Assay [9] concerns the target Beta-adrenergic receptor kinase 1 (Homo sapiens) (UniProt P25098). The assay is described as follows: GRK2 binders displacing RNA aptamer, biochemical, validation, human GRK2, bead flow cytometry (AID 488806;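 active means aptamer binding inhibition above 30%, about 3 SD of noise from non-fluorescent compounds; inactive means inhibition at or below 30%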). As to conditions: bead-bound GRK2, FAM-aptamer displacement, at 10 µM, stronger effect = higher value.
Assay [10] concerns the target AP-2 complex subunit beta (Homo sapiens) (UniProt P63010). The assay is described as follows: beta-arrestin/AP2 interaction blockers – biochemical, validation set, GST-AP2 beads, flow cytometry, pilot screen (AID 504541).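 Further: AP2 carries R879A mutation and is captured from E. coli lysate; bead-bound FITC arrestin peptide fluorescence measuring arrestin peptide binding to AP2; 0% = DMSO wells and 100% = excess unlabeled arrestin peptide control.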 Conditions: FITC arrestin peptide, at 10 µM, stronger effect = higher value, AP2 beta2 appendage fragment, R879A mutant.
Assay [11] can be described thus: cytosolic pH regulators acting via V-ATPase – S. cerevisiae, pHLuorin, HTS validation (AID 504600; in the data active means response above about 15%;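 further: plate controls were DMSO for no effect and reference compound for full effect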). Conditions: V-ATPase proton transport, at 10 µM, stronger effect = higher value.
Assay [12] relates to anti-desmoglein-3 scFv antibody binding to human DSG3. The assay is described as follows: blockers of pathogenic pemphigus antibody–desmoglein-3 binding – biochemical, validation compound set, bead-based, flow cytometry, pilot screen (AID 588368;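 active means binding below the plate cutoff, the plate median minus 3 SD, with a reading above zero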;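 further: signal is the median channel fluorescence of bead-bound GFP antibody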). Conditions: Protein G beads, DSG3-Fc, scFv-GFP binding, at 10 µM, stronger effect = lower value.
Assay [13] in a line: Nile Red efflux blockade in pump-expressing yeast – validation compound set, multiplex, phenotypic, pilot screen (AID 588506;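 active means efflux inhibition above 0.42, the validation set average plus 4 SD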;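 further: Nile Red retained in cells so higher fluorescence means more efflux inhibition; 0 = negative control wells and 1 = enniatin B 25 µM full block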). Conditions: S. cerevisiae pump-expressing triplex, Nile Red efflux flow cytometry; at 10 µM; stronger effect = higher value; the pumps come from Candida albicans.
Assay [14] has as its target ATP-binding cassette sub-family B member 6 (Homo sapiens) (UniProt Q9NP58). Put plainly: blockers of ABCB6-driven porphyrin uptake – K562-ABCB6 cells, flow cytometry, validation set, pilot screen (AID 588550;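 active means inhibition above the screen-wide mean plus 3 SD, about 51%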;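 further: 0% = DMSO wells and 100% = benzethonium chloride 70 µM positive control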). Conditions: K562-ABCB6 porphyrin accumulation, 1 h, at 10 µM, stronger effect = higher value.
Assay [15] can be described thus: AML differentiation inducers, ER-HoxA9 marrow cells – cell-based, GFP/MAC1 double positive, flow cytometry, validation set, primary screen (AID 588685;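 active means differentiation response of at least 50%, scaled between solvent and reference control, from cells with both markers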;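 further: compound exposure lasts four days before antibody staining and flow analysis; 0% = DMSO wells and 100% = 5 µM fulvestrant positive control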). Conditions: stronger effect = higher value, normalized: vehicle 0, fulvestrant 100.

Chain of Beta-adrenergic receptor kinase 1 (Homo sapiens) (P25098 whole entry, looked up): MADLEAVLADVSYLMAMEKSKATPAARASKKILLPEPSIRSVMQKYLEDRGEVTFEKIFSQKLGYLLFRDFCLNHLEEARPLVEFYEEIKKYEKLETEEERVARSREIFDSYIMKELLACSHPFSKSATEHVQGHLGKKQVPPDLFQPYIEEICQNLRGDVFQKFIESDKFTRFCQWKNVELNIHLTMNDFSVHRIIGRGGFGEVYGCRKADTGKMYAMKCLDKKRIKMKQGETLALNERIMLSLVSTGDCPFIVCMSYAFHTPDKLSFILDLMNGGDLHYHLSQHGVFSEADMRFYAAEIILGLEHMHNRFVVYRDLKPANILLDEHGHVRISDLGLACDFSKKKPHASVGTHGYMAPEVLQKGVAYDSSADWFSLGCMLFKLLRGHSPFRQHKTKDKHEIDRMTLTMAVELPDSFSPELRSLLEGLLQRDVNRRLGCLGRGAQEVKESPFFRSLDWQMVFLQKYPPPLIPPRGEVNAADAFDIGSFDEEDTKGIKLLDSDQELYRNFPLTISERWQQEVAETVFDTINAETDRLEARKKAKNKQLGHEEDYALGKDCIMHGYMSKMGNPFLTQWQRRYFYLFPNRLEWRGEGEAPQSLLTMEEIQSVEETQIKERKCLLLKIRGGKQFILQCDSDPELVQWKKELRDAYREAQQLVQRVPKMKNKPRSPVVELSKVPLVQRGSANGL
Chain of AP-2 complex subunit beta (Homo sapiens) (P63010 whole entry, looked up, the tested form may be a part, one chain of several): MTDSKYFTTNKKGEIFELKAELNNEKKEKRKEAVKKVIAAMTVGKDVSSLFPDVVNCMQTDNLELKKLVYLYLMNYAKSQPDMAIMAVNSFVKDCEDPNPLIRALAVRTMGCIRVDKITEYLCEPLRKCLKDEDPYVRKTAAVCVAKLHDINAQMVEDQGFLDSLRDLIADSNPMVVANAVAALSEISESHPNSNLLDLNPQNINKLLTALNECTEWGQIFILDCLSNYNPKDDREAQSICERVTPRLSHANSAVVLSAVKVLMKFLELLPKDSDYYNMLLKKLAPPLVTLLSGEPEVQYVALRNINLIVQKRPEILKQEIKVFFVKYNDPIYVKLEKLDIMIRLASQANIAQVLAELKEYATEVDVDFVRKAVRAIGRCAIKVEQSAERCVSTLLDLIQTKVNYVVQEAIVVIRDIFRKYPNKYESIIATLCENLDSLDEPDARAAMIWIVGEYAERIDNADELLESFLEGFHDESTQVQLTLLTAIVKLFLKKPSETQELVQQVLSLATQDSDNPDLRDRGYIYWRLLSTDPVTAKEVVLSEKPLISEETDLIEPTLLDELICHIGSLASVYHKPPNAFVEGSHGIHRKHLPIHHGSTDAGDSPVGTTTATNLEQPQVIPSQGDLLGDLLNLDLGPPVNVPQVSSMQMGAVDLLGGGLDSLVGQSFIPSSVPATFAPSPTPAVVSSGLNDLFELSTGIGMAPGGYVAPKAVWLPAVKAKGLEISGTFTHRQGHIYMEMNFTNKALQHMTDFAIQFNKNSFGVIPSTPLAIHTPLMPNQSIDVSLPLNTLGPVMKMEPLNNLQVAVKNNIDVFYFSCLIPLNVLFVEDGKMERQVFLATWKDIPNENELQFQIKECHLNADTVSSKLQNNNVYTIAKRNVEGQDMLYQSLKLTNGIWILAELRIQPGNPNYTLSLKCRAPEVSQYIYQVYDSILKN
Chain of Integrin beta-1 (Homo sapiens) + Integrin alpha-4 (Homo sapiens) (P05556 whole entry, looked up): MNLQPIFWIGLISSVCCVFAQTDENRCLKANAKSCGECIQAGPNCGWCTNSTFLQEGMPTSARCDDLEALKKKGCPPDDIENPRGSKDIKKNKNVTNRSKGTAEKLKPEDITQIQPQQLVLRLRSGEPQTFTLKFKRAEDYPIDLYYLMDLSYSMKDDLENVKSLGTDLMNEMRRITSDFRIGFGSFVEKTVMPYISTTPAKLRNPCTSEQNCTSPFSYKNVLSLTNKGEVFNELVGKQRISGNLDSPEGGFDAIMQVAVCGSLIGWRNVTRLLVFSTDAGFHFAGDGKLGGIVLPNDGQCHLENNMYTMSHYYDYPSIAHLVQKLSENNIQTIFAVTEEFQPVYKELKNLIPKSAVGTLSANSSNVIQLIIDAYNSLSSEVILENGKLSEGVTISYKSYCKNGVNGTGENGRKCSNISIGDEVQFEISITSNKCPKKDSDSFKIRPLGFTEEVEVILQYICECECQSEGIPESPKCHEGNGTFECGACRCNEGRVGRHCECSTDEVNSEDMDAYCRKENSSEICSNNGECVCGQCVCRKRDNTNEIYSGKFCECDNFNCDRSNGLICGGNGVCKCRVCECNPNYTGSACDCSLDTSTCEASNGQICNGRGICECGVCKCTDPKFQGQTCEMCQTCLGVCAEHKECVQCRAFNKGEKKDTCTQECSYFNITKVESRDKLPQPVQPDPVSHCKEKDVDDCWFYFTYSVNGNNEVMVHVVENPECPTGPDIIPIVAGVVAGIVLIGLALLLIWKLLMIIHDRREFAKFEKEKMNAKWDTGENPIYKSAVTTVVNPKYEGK
Chain of Integrin beta-1 (Homo sapiens) + Integrin alpha-4 (Homo sapiens) (P13612 whole entry, looked up): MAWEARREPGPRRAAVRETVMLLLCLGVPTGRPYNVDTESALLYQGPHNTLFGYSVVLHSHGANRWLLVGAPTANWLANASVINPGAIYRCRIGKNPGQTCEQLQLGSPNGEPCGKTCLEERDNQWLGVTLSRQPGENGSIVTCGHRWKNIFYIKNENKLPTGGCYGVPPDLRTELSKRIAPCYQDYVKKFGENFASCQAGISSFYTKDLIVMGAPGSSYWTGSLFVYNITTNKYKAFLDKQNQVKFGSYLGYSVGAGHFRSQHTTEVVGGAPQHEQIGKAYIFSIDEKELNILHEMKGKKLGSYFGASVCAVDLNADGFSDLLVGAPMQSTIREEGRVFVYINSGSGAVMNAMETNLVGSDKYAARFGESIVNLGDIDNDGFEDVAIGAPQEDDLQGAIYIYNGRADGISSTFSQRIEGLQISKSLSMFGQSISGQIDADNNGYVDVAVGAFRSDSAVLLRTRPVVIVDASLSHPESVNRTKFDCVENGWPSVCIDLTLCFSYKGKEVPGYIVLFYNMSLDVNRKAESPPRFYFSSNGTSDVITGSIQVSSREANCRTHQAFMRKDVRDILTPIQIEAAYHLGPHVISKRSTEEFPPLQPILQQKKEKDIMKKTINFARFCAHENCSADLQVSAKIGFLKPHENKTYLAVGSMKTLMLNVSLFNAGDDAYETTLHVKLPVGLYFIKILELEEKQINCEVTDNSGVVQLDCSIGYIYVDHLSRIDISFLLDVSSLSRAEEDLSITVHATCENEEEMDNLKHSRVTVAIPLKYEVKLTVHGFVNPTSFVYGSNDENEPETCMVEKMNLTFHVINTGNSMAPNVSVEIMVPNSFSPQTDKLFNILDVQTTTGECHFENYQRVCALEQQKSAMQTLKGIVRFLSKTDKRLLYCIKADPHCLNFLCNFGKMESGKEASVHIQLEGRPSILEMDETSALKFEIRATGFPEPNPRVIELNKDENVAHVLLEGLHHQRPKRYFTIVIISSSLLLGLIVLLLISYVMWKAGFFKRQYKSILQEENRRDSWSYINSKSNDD
Chain of ATP-binding cassette sub-family B member 6 (Homo sapiens) (Q9NP58 whole entry, looked up): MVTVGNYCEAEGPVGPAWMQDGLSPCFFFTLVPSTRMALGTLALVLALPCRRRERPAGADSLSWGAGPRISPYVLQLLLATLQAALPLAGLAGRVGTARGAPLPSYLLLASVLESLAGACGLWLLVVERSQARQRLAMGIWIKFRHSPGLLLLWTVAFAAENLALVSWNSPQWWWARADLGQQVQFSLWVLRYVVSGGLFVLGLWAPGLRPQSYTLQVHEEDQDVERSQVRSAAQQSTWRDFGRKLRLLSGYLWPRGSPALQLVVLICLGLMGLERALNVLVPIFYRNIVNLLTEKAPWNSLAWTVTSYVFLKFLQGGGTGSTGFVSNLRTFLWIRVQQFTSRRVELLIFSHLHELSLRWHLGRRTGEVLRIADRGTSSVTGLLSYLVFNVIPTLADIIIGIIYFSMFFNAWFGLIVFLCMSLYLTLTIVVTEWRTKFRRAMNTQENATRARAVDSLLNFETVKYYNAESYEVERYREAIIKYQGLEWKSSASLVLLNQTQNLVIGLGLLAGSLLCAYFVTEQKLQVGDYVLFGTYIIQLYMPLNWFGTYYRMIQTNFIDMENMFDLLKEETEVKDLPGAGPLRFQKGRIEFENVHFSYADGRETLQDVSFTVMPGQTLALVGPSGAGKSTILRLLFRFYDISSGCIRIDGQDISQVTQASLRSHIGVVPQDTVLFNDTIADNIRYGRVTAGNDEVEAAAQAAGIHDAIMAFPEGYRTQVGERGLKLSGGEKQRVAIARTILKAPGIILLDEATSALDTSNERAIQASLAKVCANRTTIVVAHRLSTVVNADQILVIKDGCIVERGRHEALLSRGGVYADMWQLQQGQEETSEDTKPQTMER

In general, inhibition refers to the drop in the measured response relative to a control, in per cent. As to `COC(=O)c1ccc(=O)n(Cc2ccco2)c1`, the percent of DMSO control GFP in [1] was 94.7% (inactive). For the same compound, the GFP response vs DMSO is 92.8% (inactive) in assay [2] and 92.3% (inactive) in assay [4]. Moreover, the percent response of DMSO control in [3] was 97.9% (inactive). Further, the GFP response, % of DMSO in assay [5] is 96.9% (inactive). In assay [6], this compound displayed a double positive events of 58.2%. Moreover, the vesicle binding response in [6] is 166% (inactive). The inhibition was -6.77% (inactive) in assay [7], -1.44% (inactive) in [10] and 12% (inactive) in [14]. Further, the superoxide response (% of plate) in [8] is 86.5% (inactive). Also, the aptamer binding inhibition in assay [9] is -2% (inactive). Further, the response in [11] was -0.2% (inactive). Moreover, the binding (% of control) in [12] is 94.6% (inactive). Moreover, in assay [13], the efflux inhibition (fraction of control) is -0.16 (inactive). Moreover, the differentiation response in [15] is -8.27% (inactive).
For the compound `CC(C)(C)[C@]1(O)CCN2C[C@H]3c4ccccc4CCc4cccc(c43)[C@@H]2C1`, the percent of DMSO control GFP in [1] was 106% (inactive). Also, the figures for the GFP response vs DMSO in assay [2] and in assay [4] were 97.9% (inactive) and 102% (inactive), respectively. In addition, in assay [3], the percent response of DMSO control is 112% (inactive). Also, in assay [5], the GFP response, % of DMSO was 107% (inactive). The double positive events in [6] is 35.9%. Besides, the vesicle binding response in assay [6] was 134% (inactive). The inhibition in [7] was -20.8% (inactive); in assay [10], -19.5% (inactive); in assay [14], 6% (inactive). Besides, the superoxide response (% of plate) in assay [8] is 95.1% (inactive). Besides, the aptamer binding inhibition in assay [9] was -4% (inactive). Also, in assay [11], the response is 1.63% (inactive). Also, the binding (% of control) in [12] was 106% (inactive). The efflux inhibition (fraction of control) in assay [13] is -0.2 (inactive). In addition, the differentiation response in [15] was 20.8% (inactive).
Take `COc1ccc2cc(CCC(C)=O)ccc2c1`: the percent of DMSO control GFP in [1] was 101% (inactive). Moreover, the GFP response vs DMSO in assay [2] was 103% (inactive); in assay [4] it was 101% (inactive). Besides, the percent response of DMSO control in assay [3] is 93% (inactive). For the same compound, the GFP response, % of DMSO in assay [5] was 85.2% (inactive). Besides, the double positive events in assay [6] turned out to be 55.4%. In addition, the vesicle binding response in assay [6] was 150% (inactive). Also, the inhibition in [7] was 2.56% (inactive); in [10], -2.69% (inactive); in assay [14] it was 4% (inactive). Moreover, in [8], the superoxide response (% of plate) was 86.7% (inactive). The aptamer binding inhibition in assay [9] is 2% (inactive). For the same compound, the response in assay [11] is -0.19% (inactive). The binding (% of control) in assay [12] is 108% (inactive). In assay [13], the efflux inhibition (fraction of control) is 0.63 (active). For the same compound, in assay [15], the differentiation response was 0% (inactive).
`COc1ccc2c(c1)c(CC(=O)O)c(C)n2C(=O)c1ccc(Cl)cc1`: the percent of DMSO control GFP in assay [1] was 105% (inactive). Further, the values for the GFP response vs DMSO in assay [2] and in [4] were 96.9% (inactive) and 101% (inactive), respectively. The percent response of DMSO control in assay [3] was 109% (inactive). Further, the GFP response, % of DMSO in assay [5] is 92.5% (inactive). The compound also registered a double positive events in [6] of 50%. Also, the vesicle binding response in assay [6] was 173% (inactive). Further, the inhibition in [7] is -25.4% (inactive); in [10], -6.1% (inactive); in [14], 10% (inactive). In addition, the superoxide response (% of plate) in assay [8] was 109% (inactive). The aptamer binding inhibition in assay [9] was 1% (inactive). Besides, the response in assay [11] was 9.1% (inactive). Moreover, the binding (% of control) in [12] is 102% (inactive). For the same compound, the efflux inhibition (fraction of control) in assay [13] is -0.01 (inactive). In addition, the differentiation response in assay [15] is -13.1% (inactive).
`COc1cccc(C2CCCN2Cc2nc(CCC(C)C)no2)c1` (stereo unspecified): the percent of DMSO control GFP in assay [1] was 101% (inactive). The GFP response vs DMSO in assay [2] was 116% (inactive); in assay [4], 109% (inactive). For the same compound, the percent response of DMSO control in [3] is 103% (inactive). Besides, the GFP response, % of DMSO in [5] is 101% (inactive). Also, in assay [6], the double positive events came out at 54.6%. Also, the vesicle binding response in assay [6] is 135% (inactive). Further, the results for the inhibition in assay [7], in assay [10] and in assay [14] were -9.57% (inactive), 5.57% (inactive) and 8% (inactive), respectively. In assay [8], the superoxide response (% of plate) was 102% (inactive). For the same compound, the aptamer binding inhibition in assay [9] is 0% (inactive). Also, the response in assay [11] was 3.31% (inactive). For the same compound, the binding (% of control) in assay [12] is 104% (inactive). Also, the efflux inhibition (fraction of control) in [13] is 0.25 (inactive). The differentiation response in assay [15] is 4.64% (inactive).
As for `CC(=O)NC1C(OCCOc2ccc(Cl)cc2Cl)OC(COC(C)=O)C(OC(C)=O)C1OC(C)=O` (stereo unspecified), the percent of DMSO control GFP in assay [1] was 103% (inactive). Besides, the GFP response vs DMSO was 102% (inactive) in assay [2] and 91.3% (inactive) in [4]. Besides, the percent response of DMSO control in assay [3] is 108% (inactive). Besides, the GFP response, % of DMSO in assay [5] is 94.5% (inactive). Moreover, the double positive events in assay [6] was found to be 55.1%. Also, the vesicle binding response in assay [6] was 168% (inactive). Also, the results for the inhibition in assay [7], in assay [10] and in assay [14] were 16.6% (inactive), 8.3% (inactive) and 9% (inactive), respectively. Further, in assay [8], the superoxide response (% of plate) is 108% (inactive). Besides, the aptamer binding inhibition in assay [9] was 3% (inactive). The response in assay [11] was -6.83% (inactive). The binding (% of control) in assay [12] was 101% (inactive). Besides, in assay [13], the efflux inhibition (fraction of control) is -0.2 (inactive). Also, the differentiation response in [15] is 20.8% (inactive).
